T1: RBFOX1 RRM RbFoxmut (Fox-RRM*) (Homo sapiens, UniProt Q9NWB1 109-208, R118D;E147R;N151S;E152T)
T1 sequence: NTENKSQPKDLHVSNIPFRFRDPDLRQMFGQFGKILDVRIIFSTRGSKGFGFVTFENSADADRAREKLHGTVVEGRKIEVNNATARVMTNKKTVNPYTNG

B1: UCGUUCG (DNA:RNA)
RNA: GGGAGACCGGAAUUCAGAUUGUCCUCGUUCGUUAAAUCCCGUCGUAGCCACCA
DNA 1: CAATCTGAATTCCGGTCTCCC
DNA 2: TGGTGGCTACGACGGGATT
B2: AGCCUAC (DNA:RNA)
RNA: B1 RNA with U25A, C26G, G27C, U28C, C30A, G31C
DNA 1: CAATCTGAATTCCGGTCTCCC
DNA 2: TGGTGGCTACGACGGGATT
B3: CCUGUCC (DNA:RNA)
RNA: B1 RNA with U25C, G27U, U28G, G31C
DNA 1: CAATCTGAATTCCGGTCTCCC
DNA 2: TGGTGGCTACGACGGGATT
B4: GAUUAGG (DNA:RNA)
RNA: B1 RNA with U25G, C26A, G27U, U29A, C30G
DNA 1: CAATCTGAATTCCGGTCTCCC
DNA 2: TGGTGGCTACGACGGGATT
B5: CGCAGCG (DNA:RNA)
RNA: B1 RNA with U25C, C26G, G27C, U28A, U29G
DNA 1: CAATCTGAATTCCGGTCTCCC
DNA 2: TGGTGGCTACGACGGGATT
B6: AUUUGCC (DNA:RNA)
RNA: B1 RNA with U25A, C26U, G27U, U29G, G31C
DNA 1: CAATCTGAATTCCGGTCTCCC
DNA 2: TGGTGGCTACGACGGGATT
B7: CAUUGCC (DNA:RNA)
RNA: B1 RNA with U25C, C26A, G27U, U29G, G31C
DNA 1: CAATCTGAATTCCGGTCTCCC
DNA 2: TGGTGGCTACGACGGGATT
B8: UGGCCUG (DNA:RNA)
RNA: B1 RNA with C26G, U28C, U29C, C30U
DNA 1: CAATCTGAATTCCGGTCTCCC
DNA 2: TGGTGGCTACGACGGGATT
B9: UGUAGCC (DNA:RNA)
RNA: B1 RNA with C26G, G27U, U28A, U29G, G31C
DNA 1: CAATCTGAATTCCGGTCTCCC
DNA 2: TGGTGGCTACGACGGGATT
B10: AUUGCCU (DNA:RNA)
RNA: B1 RNA with U25A, C26U, G27U, U28G, U29C, G31U
DNA 1: CAATCTGAATTCCGGTCTCCC
DNA 2: TGGTGGCTACGACGGGATT
B11: UGUUGCC (DNA:RNA)
RNA: B1 RNA with C26G, G27U, U29G, G31C
DNA 1: CAATCTGAATTCCGGTCTCCC
DNA 2: TGGTGGCTACGACGGGATT
B12: UGCCUUG (DNA:RNA)
RNA: B1 RNA with C26G, G27C, U28C, C30U
DNA 1: CAATCTGAATTCCGGTCTCCC
DNA 2: TGGTGGCTACGACGGGATT
B13: UGCUGCC (DNA:RNA)
RNA: B1 RNA with C26G, G27C, U29G, G31C
DNA 1: CAATCTGAATTCCGGTCTCCC
DNA 2: TGGTGGCTACGACGGGATT
B14: UGCCUCC (DNA:RNA)
RNA: B1 RNA with C26G, G27C, U28C, G31C
DNA 1: CAATCTGAATTCCGGTCTCCC
DNA 2: TGGTGGCTACGACGGGATT
B15: UUGCCUG (DNA:RNA)
RNA: B1 RNA with C26U, U28C, U29C, C30U
DNA 1: CAATCTGAATTCCGGTCTCCC
DNA 2: TGGTGGCTACGACGGGATT
B16: UGUGGCC (DNA:RNA)
RNA: B1 RNA with C26G, G27U, U28G, U29G, G31C
DNA 1: CAATCTGAATTCCGGTCTCCC
DNA 2: TGGTGGCTACGACGGGATT
B17: UGGCCUC (DNA:RNA)
RNA: B1 RNA with C26G, U28C, U29C, C30U, G31C
DNA 1: CAATCTGAATTCCGGTCTCCC
DNA 2: TGGTGGCTACGACGGGATT
B18: AGACGGA (DNA:RNA)
RNA: GGGAGACCGGAAUUCAGAUUGUCCAGACGGAUUAAAUCCCGUCGUAGCCACCA
DNA 1: CAATCTGAATTCCGGTCTCCC
DNA 2: TGGTGGCTACGACGGGATT
B19: CACCGUU (DNA:RNA)
RNA: B18 RNA with A25C, G26A, A27C, G30U, A31U
DNA 1: CAATCTGAATTCCGGTCTCCC
DNA 2: TGGTGGCTACGACGGGATT
B20: GUGUCCA (DNA:RNA)
RNA: B1 RNA with U25G, C26U, U29C, G31A
DNA 1: CAATCTGAATTCCGGTCTCCC
DNA 2: TGGTGGCTACGACGGGATT
B21: CCCAAUU (DNA:RNA)
RNA: B1 RNA with U25C, G27C, U28A, U29A, C30U, G31U
DNA 1: CAATCTGAATTCCGGTCTCCC
DNA 2: TGGTGGCTACGACGGGATT
B22: GUAUUUG (DNA:RNA)
RNA: B1 RNA with U25G, C26U, G27A, C30U
DNA 1: CAATCTGAATTCCGGTCTCCC
DNA 2: TGGTGGCTACGACGGGATT
B23: CCUUCAG (DNA:RNA)
RNA: B1 RNA with U25C, G27U, U29C, C30A
DNA 1: CAATCTGAATTCCGGTCTCCC
DNA 2: TGGTGGCTACGACGGGATT
B24: UGUCGGU (DNA:RNA)
RNA: B18 RNA with A25U, A27U, A31U
DNA 1: CAATCTGAATTCCGGTCTCCC
DNA 2: TGGTGGCTACGACGGGATT
B25: ACGAACU (DNA:RNA)
RNA: B1 RNA with U25A, U28A, U29A, G31U
DNA 1: CAATCTGAATTCCGGTCTCCC
DNA 2: TGGTGGCTACGACGGGATT
B26: CAGUGCG (DNA:RNA)
RNA: B1 RNA with U25C, C26A, U29G
DNA 1: CAATCTGAATTCCGGTCTCCC
DNA 2: TGGTGGCTACGACGGGATT
B27: AGUGCCU (DNA:RNA)
RNA: B18 RNA with A27U, C28G, G29C, G30C, A31U
DNA 1: CAATCTGAATTCCGGTCTCCC
DNA 2: TGGTGGCTACGACGGGATT
B28: UUGCCAC (DNA:RNA)
RNA: B1 RNA with C26U, U28C, U29C, C30A, G31C
DNA 1: CAATCTGAATTCCGGTCTCCC
DNA 2: TGGTGGCTACGACGGGATT
B29: UGGCUUG (DNA:RNA)
RNA: B1 RNA with C26G, U28C, C30U
DNA 1: CAATCTGAATTCCGGTCTCCC
DNA 2: TGGTGGCTACGACGGGATT
B30: GUGUGCC (DNA:RNA)
RNA: B1 RNA with U25G, C26U, U29G, G31C
DNA 1: CAATCTGAATTCCGGTCTCCC
DNA 2: TGGTGGCTACGACGGGATT
B31: CAGUGCC (DNA:RNA)
RNA: B1 RNA with U25C, C26A, U29G, G31C
DNA 1: CAATCTGAATTCCGGTCTCCC
DNA 2: TGGTGGCTACGACGGGATT
B32: CCGUGCC (DNA:RNA)
RNA: B1 RNA with U25C, U29G, G31C
DNA 1: CAATCTGAATTCCGGTCTCCC
DNA 2: TGGTGGCTACGACGGGATT
B33: ACUUGCG (DNA:RNA)
RNA: B1 RNA with U25A, G27U, U29G
DNA 1: CAATCTGAATTCCGGTCTCCC
DNA 2: TGGTGGCTACGACGGGATT
B34: ACUUGCC (DNA:RNA)
RNA: B1 RNA with U25A, G27U, U29G, G31C
DNA 1: CAATCTGAATTCCGGTCTCCC
DNA 2: TGGTGGCTACGACGGGATT
B35: UGCUGGC (DNA:RNA)
RNA: B18 RNA with A25U, A27C, C28U, A31C
DNA 1: CAATCTGAATTCCGGTCTCCC
DNA 2: TGGTGGCTACGACGGGATT
B36: UUGUGCC (DNA:RNA)
RNA: B1 RNA with C26U, U29G, G31C
DNA 1: CAATCTGAATTCCGGTCTCCC
DNA 2: TGGTGGCTACGACGGGATT
B37: UCCUGGC (DNA:RNA)
RNA: B1 RNA with G27C, U29G, C30G, G31C
DNA 1: CAATCTGAATTCCGGTCTCCC
DNA 2: TGGTGGCTACGACGGGATT

Numbering of substitutions follows the chain as printed; changes in the protein carry UniProt numbers. Whole data set: some 16,000 sequences, median “ka relative to ugcaugu” near 0.096, cut for the highest 2% near 0.35. The entries come from a sample that favours the highest values as a whole.

The target of the experiment is T1, RBFOX1 RRM RbFoxmut (Fox-RRM*). Kind of experiment: EMSA; HiTS-Eq, 1 nM pool, 10 min; buffer printed only for the single-RNA assays: 10 mM Tris pH 7.5, 150 mM NaCl, 3.4 mM EDTA, 0.001% NP-40, 30 C. Particulars: tags: His6 N-terminal (pET28a); label: 5' 32P. In short, it runs like this: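 Purified RbFox RRM (wild type or mutant) was equilibrated for 10 min in 50 µL with 1 nM of a 5′-radiolabelled pool of RNA with 7 randomized nucleotides, its flanks annealed to DNA oligonucleotides, across increasing protein concentrations. Free RNA was separated by 8% native PAGE, excised, reverse-transcribed, PCR-barcoded and sequenced on an Illumina HiSeq 2500. Relative association constants came from read-count changes of each variant against the control reaction, normalised to the cognate motif.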
With B1, the binding signal is 0.218 KA relative to UGCAUGU.

B2: the binding signal is 0.0767 KA relative to UGCAUGU.

Regarding B3, the binding signal is 0.074 KA relative to UGCAUGU.

B4: the binding signal was 0.0809 KA relative to UGCAUGU.

With B5, the binding signal is 0.135 KA relative to UGCAUGU.

As to B6, the binding signal is 0.257 KA relative to UGCAUGU.

As to B7, the binding signal is 0.374 KA relative to UGCAUGU.

As for B8, the binding signal is 0.359 KA relative to UGCAUGU.

B9: the binding signal was 0.141 KA relative to UGCAUGU.

On to B10, for which the binding signal was 0.108 KA relative to UGCAUGU.

B11: the binding signal is 0.296 KA relative to UGCAUGU.

As to B12, the binding signal was 1.27 KA relative to UGCAUGU.

Regarding B13, the binding signal was 0.298 KA relative to UGCAUGU.

On to B14, for which the binding signal is 0.155 KA relative to UGCAUGU.

For the molecule B15, the binding signal was 0.377 KA relative to UGCAUGU.

For B16, the binding signal was 0.263 KA relative to UGCAUGU.

Consider B17, for which the binding signal is 0.106 KA relative to UGCAUGU.

On to B18, for which the binding signal was 0.0873 KA relative to UGCAUGU.

For the molecule B19, the binding signal was 0.0894 KA relative to UGCAUGU.

With B20, the binding signal was 0.121 KA relative to UGCAUGU.

For the molecule B21, the binding signal is 0.0634 KA relative to UGCAUGU.

In the case of B22, the binding signal was 0.17 KA relative to UGCAUGU.

For the molecule B23, the binding signal is 0.114 KA relative to UGCAUGU.

Turning to B24, the binding signal is 0.112 KA relative to UGCAUGU.

Regarding B25, the binding signal was 0.0682 KA relative to UGCAUGU.

Regarding B26, the binding signal is 0.148 KA relative to UGCAUGU.

As for B27, the binding signal was 0.0968 KA relative to UGCAUGU.

Consider B28, for which the binding signal is 0.0642 KA relative to UGCAUGU.

For B29, the binding signal is 0.92 KA relative to UGCAUGU.

Regarding B30, the binding signal was 0.22 KA relative to UGCAUGU.

In the case of B31, the binding signal was 0.402 KA relative to UGCAUGU.

Turning to B32, the binding signal was 0.264 KA relative to UGCAUGU.

B33: the binding signal is 0.156 KA relative to UGCAUGU.

Consider B34, for which the binding signal was 0.372 KA relative to UGCAUGU.

On to B35, for which the binding signal was 0.119 KA relative to UGCAUGU.

Regarding B36, the binding signal is 0.46 KA relative to UGCAUGU.

For B37, the binding signal was 0.128 KA relative to UGCAUGU.

These data come from paper PMC9911399, “Two distinct binding modes provide the RNA-binding protein RbFox with extraordinary sequence specificity”.
